According to PubChem BioAssay (Tox21):
Records with an inconclusive call do not appear. A call without a number means that no potency is given here. Values without a mark were called inactive. The source made the active and inactive calls. The call rests on the fitted dose curve; in most records, active means well fitted inhibition curve with a large enough effect in the signal ratio in the repeat runs, with a control signal flat; inconclusive means weak or mixed curves, or effect the other way; inactive means flat fitted curve, though single readings scatter; the % refers to the signal ratio.

Molecular target: D(2) dopamine receptor (Homo sapiens) (UniProt P14416)
Sequence (P14416 whole entry, looked up): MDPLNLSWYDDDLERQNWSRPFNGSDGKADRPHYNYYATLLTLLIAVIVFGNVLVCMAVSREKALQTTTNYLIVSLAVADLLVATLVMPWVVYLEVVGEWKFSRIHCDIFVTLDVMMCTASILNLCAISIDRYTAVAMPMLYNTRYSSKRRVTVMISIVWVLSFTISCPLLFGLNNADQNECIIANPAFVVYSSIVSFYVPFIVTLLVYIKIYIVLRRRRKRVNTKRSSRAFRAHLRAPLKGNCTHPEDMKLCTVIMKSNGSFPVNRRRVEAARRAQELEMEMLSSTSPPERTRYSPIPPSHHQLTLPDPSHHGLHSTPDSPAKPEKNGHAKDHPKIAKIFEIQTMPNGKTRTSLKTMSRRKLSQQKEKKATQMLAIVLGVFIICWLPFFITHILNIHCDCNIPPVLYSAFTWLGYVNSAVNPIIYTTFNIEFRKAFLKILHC
Assay: Dopamine D2 receptor (DRD2) small molecule antagonists, cell-based qHTS assay (AID 1963595)
Settings: HEK293-DRD2 cAMP HTRF antagonist mode; series mostly up to 92.4 µM
Description: National Center for Advancing Translational Sciences [NCATS]
Division of Preclinical Innovation [DPI]
U.S. Environmental Protection Agency [EPA]
National Institutes of Environmental Health Sciences [NIEHS]
National Toxicology Program [NTP]
U.S. Food and Drug Administration [FDA]
DRD2 is the D2 subtype of the dopamine receptor, which is coupled to Gi subtype of G protein-coupled receptor. This G protein-coupled receptor inhibits adenylyl cyclase activity. The DRD2-HEK293 cell line stably expressing D2 dopamine receptor can be used for screening agonists and antagonists of interactions between D2 and its ligands. The Hek293-DRD2 cAMP assay is based on HTRF technology. It measures changes of cAMP accumulation in response to Gi coupled GPCR activation or inhibition.
Tox21 Assay Protocol Summary:
DRD2-Hek293 cells were dispensed at 600 cells/3uL/well in 1536-well white plates using a Multidrop Dispenser. After the assay plates were incubated at a 37 C/5% CO2 incubator for 24 h, 1 uL of Ro20-1724 at final concentration of 0.1 mM was transferred to the assay plate by a Flying Reagent Dispenser. Following Ro20-1724 addition, 23 nL of compound dissolved in DMSO, positive controls or DMSO only was added to the assay plates via Wako pintool station. The assay plates were incubated at room temperature for 10 min. Next, 1 uL of mixture of NKH477 (final concentration at 200 nM) and quinpirole (final concentration at 12 nM) was added into the plates. After the assay plates were incubated at room temperature for an additional 30 min, 2.5 ul/well of cAMP-d2 and 2.5 ul/well of anti-cAMP-cryptate were added respectively into the assay plates using a Flying Reagent Dispenser. The plates were incubated at room temperature for 1 h. The fluorescence intensity in the plates was measured at 340 nm excitation and 665 & 620 nm emission by an Envision plate reader.
Potency means the concentration at half of the fitted maximal effect.

Q: How did the Potency turn out when `COC(=O)C1=C(C)NC(C)=C(C(=O)OC(C)(C)CN(C)CCC(c2ccccc2)c2ccccc2)C1c1cccc([N+](=O)[O-])c1` (stereo not given) was run?
A: inactive

Q: With `Nc1ccccc1O` as the molecule, how does the Potency read?
A: inactive

Q: Which Potency does the source give for `O=[N+]([O-])c1ccc(CO)cc1` here?
A: inactive

Q: How did the Potency turn out when `ON=C1CCCC1` was run?
A: inactive

Q: With `CCOC(=O)[C@H](CCc1ccccc1)N[C@@H](C)C(=O)N1CCC[C@H]1C(=O)O` as the molecule, how does the Potency read?
A: inactive

Q: Which Potency does the source give for `Nc1ccnc(=O)[nH]1` here?
A: inactive

Q: Which Potency does the source give for `CN1CCN(C(c2ccccc2)c2ccccc2)CC1` here?
A: inactive

Q: `CC1(C)[C@H]2CC[C@]1(C)C(=O)C2` was tested. Which Potency did it give?
A: inactive

Q: For `COC(=O)c1ccccc1Cl`, which Potency is on record?
A: inactive

Q: With `CC1=C(C(=O)OC(C)C)C(c2cccc([N+](=O)[O-])c2)C(C(=O)OC2CN(C(c3ccccc3)c3ccccc3)C2)=C(N)N1` (stereo not given) as the molecule, how does the Potency read?
A: inactive

Q: Which Potency does the source give for `CC(=O)C(C)=O` here?
A: inactive

Q: `CCN(CC)CCOc1ccc(C(O)(Cc2ccc(Cl)cc2)c2ccc(C)cc2)cc1` (stereo not given) was tested. Which Potency did it give?
A: inactive

Q: Which Potency does the source give for `Cc1[nH]c(=O)c(C#N)cc1-c1ccc2nccn2c1` here?
A: inactive

Q: With `CC(C)(C)OC(=O)c1ccccc1C(=O)O` as the molecule, how does the Potency read?
A: inactive

Q: Which Potency does the source give for `NC1CCN(c2nc3c(cc2F)c(=O)c(C(=O)O)cn3-c2ccc(F)cc2F)C1` (stereo not given) here?
A: inactive

Q: With `CCN(CC)c1ccc(C=O)cc1` as the molecule, how does the Potency read?
A: inactive

Q: How did the activity change, negative = inhibition turn out when `C=CC(=C)CC/C=C(\C)CCC=C(C)C` was run?
A: -0.805% [at 18.9 µM]

Q: How did the Potency turn out when `CCCC(C)C=O` (stereo not given) was run?
A: inactive

Q: Which Potency does the source give for `OCCN(CCO)CCN(CCO)CCO` here?
A: inactive

Q: `C/C=C(\C)C#N` was tested. Which Potency did it give?
A: inactive

Q: Which Potency does the source give for `COc1ccc(CCN(C)CCCC(C#N)(c2cc(OC)c(OC)c(OC)c2)C(C)C)cc1OC` (stereo not given) here?
A: inactive

Q: With `O=C(OC1C[C@H]2CC[C@@H](C1)[N+]21CCCC1)C(O)(c1ccccc1)c1ccccc1` (stereo not given in full) as the molecule, how does the Potency read?
A: inactive

Q: `CCC1C(=O)OCC1Cc1cncn1C` (stereo not given) was tested. Which Potency did it give?
A: inactive

Q: For `COc1cc(-c2ccc(N=C=O)c(OC)c2)ccc1N=C=O`, which Potency is on record?
A: inactive

Q: `CCc1cc(Cl)c(OC)c(C(=O)NC[C@@H]2CCCN2CC)c1O` was tested. Which Potency did it give?
A: 3.3 nM (active)

Q: `C=CC/C=C/C` was tested. Which Potency did it give?
A: inactive

Q: Which Potency does the source give for `Cc1cccc(C)c1OCC(C)N` (stereo not given) here?
A: inactive

Q: With `CCCCCCCCN(C)CCCCCCCC` as the molecule, how does the Potency read?
A: inactive

Q: `CCCC(=O)OCOC(=O)C1=C(C)NC(C)=C(C(=O)OC)C1c1cccc(Cl)c1Cl` (stereo not given) was tested. Which Potency did it give?
A: inactive

Q: `CCCCCCCCCCCC[N+](C)(C)CC(=O)[O-]` was tested. Which Potency did it give?
A: inactive

Q: `O=c1[nH]c(=O)n([C@H]2C[C@H](O)[C@@H](CO)O2)cc1I` was tested. Which Potency did it give?
A: inactive

Q: How did the Potency turn out when `C1=CCC(c2ccccc2)CC1` (stereo not given) was run?
A: inactive

Q: `C=C(C)C1CC=C(C)C(O)C1` (stereo not given) was tested. Which Potency did it give?
A: inactive

Q: Which Potency does the source give for `O=C(CO)[C@@H](O)[C@H](O)[C@@H](O)CO` here?
A: inactive

Q: `CN(C)CCN(Cc1ccc(Cl)cc1)c1ccccn1` was tested. Which Potency did it give?
A: inactive

Q: Which Potency does the source give for `CC(C)(C)NCCNC(C)(C)C` here?
A: inactive

Q: `CSc1nc(NC2CC2)nc(NC(C)(C)C)n1` was tested. Which Potency did it give?
A: inactive

Q: With `O=C(O)CCCc1c[nH]c2ccccc12` as the molecule, how does the Potency read?
A: inactive

Q: `C=C1C(CCl)(CCl)C2(Cl)C(Cl)C(Cl)C1(Cl)C2(Cl)Cl` (stereo not given) was tested. Which Potency did it give?
A: inactive

Q: For `Cc1cc(NC(=O)C2=C(O)c3ccccc3S(=O)(=O)N2C)no1`, which Potency is on record?
A: inactive
